The whole screen tested about 21,000 compounds, of which fewer than 10 showed an effect of 50% or more. A selection follows. Results with a measured potency or affinity are listed apart.
These compounds were tested on Acinetobacter baumannii. Details: Concentration 32 ug.mL-1; ASSAY_TEST Inhibition of Bacterial Growth; detection method Absorption (OD600); MEDIA CAMHB; plate type 384well; NBS; CORNING #3640; time 18 hr.
`COc1ccc2c(c1)CCC(=Cc1cccnc1Br)C2=O` was tested, and the Inhibition was -2.26%.

From ChEMBL document CHEMBL4513147, “CO-ADD screening of Armstrong State University (GA, USA) compounds”
